Cruzain inh Det – cruzain (T. cruzi) inhibition with detergent | P25779 | purified cruzain, Z-FR-AMC fluorescence, 0.01% Triton | Potency, µM, inactives show max response, negative = inhibition, most hits filed as inhibitors | 0.43% of 200,000 active | AID 1478;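 further: plate controls were neutral wells for no effect and buffer without enzyme for full effect; nearly all actives have a fitted effect of over 40% in size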
Target sequence (P25779 123-467 limits assumed): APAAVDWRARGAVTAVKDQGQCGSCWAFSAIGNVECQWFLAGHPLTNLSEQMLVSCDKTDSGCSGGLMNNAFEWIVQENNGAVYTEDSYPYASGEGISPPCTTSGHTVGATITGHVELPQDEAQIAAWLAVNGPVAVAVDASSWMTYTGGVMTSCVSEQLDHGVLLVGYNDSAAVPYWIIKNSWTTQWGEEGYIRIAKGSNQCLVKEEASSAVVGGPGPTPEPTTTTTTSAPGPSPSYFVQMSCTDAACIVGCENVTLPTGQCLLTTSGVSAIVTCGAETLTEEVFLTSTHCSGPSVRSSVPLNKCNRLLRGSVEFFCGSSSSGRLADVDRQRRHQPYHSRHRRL
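Steps: dispense cruzain (1.5 nM final) in acetate buffer pH 5.5 with DTT and 0.01% Triton X-100; pin-transfer compounds; incubate 15 min RT; add Z-FR-AMC (2 uM final); read fluorescence every 30 s, using the 60 s intensity change.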
Cruzain inh noDet – blocks cruzain activity in detergent-free assay. purified cruzain, Z-FR-AMC fluorescence, no detergent. Potency, µM, inactives show max response, negative = inhibition, hits mostly inhibitors. AID 1476. 2.3% of 200,000 active;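 further: plate controls were enzyme without inhibitor for no effect and buffer without enzyme for full effect; nearly all actives have a fitted effect of over 40% in size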
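Purified cruzain at 1.5 nM, pre-incubated 15 min with compound at room temperature in 100 mM sodium acetate pH 5.5, 5 mM DTT, 0.00005% Triton X-100. Reaction started with 2 uM Z-FR-AMC; AMC fluorescence increase over 60 s gives rate.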
* marks the source's active call; other numbers are inactive results; u = inconclusive. In the library only some 2.5% were active in any assay of this set; here they are far more common. The call rests on the fitted dose curve; in most records, active means well fitted curve in the direction sought with a large enough effect; inconclusive means small, poorly fitted or top-dose-only effect, or another doubt; inactive means no such curve, though single readings can be large; an effect the other way counts as inactive or inconclusive. Potency means the concentration at half of the fitted maximal effect.

SMILES	Cruzain inh Det	Cruzain inh noDet
CCc1ccc(C2C(C#N)=C(N)SC(N)=C2C#N)s1	-27%	16µM*
Cc1nnc(SCC2=C(C(=O)O)N3C(=O)C(NC(=O)Cn4cnnn4)[C@@H]3SC2)s1 (some centres undefined)	3%	-3%
CCC1=Nc2cc(C(=O)NCc3ccccc3OC)ccc2Sc2ccc(Cl)cc21	1%	32µM*
CC1=C(c2ccc(C)c(C)c2)S(=O)(=O)N(Cc2ccc(C(=O)NCc3ccccc3F)cc2)C1=O	-3%	25µM*
COc1ccccc1C(=O)Nc1ccc2c(c1)nc(CCNC(C)=O)n2C	1%	-10%
O=C(Nc1nnc(CCS(=O)(=O)c2ccc3ccccc3c2)s1)c1cccs1	-1%	u
COc1ccc(CNC(=O)c2ccc3nc(C(C)C)oc3c2)cc1OC	-2%	5%
O=C(Nc1nc(=O)c2ccccc2s1)c1ccc(Cl)cc1	-2%	10µM*
Cc1ccc(CNC(=O)CCc2c(C)nc3c4c(C)cc(C)nc4nn3c2C)cc1	2%	25%
COc1ccc(S(=O)(=O)Nc2cc3c(cc2NCc2ccccc2)n(C)c(=O)n3C)cc1	-11%	12%
O=c1[nH]c2cc(Cl)ccc2c(O)c1-c1ccc(Oc2ccccc2)cc1	2%	10µM*
COC(=O)c1ccccc1NC(=O)C1=C(C)C(=O)OC12CCC(C)CC2 (centres undefined)	-2%	3%
OC(CNCCC1C=Nc2ccccc21)Cn1c2ccc(Cl)cc2c2cc(Cl)ccc21 (centres undefined)	-16%	6.3µM*
COc1ccc(S(=O)(=O)N2CCC(n3c(C(F)(F)F)nc4cccnc43)CC2)cc1OC	-2%	u
CCOC(=O)c1c(C)[nH]c(C=O)c1Cc1cccc(Cl)c1	-8%	-6%
COC(=O)C1=CN(C)C=C(C(=O)OC)C1c1ccc(O)c(OC)c1	1%	-2%
Cc1cc(C)cc(NC(=O)c2ccc3oc(=O)c(S(=O)(=O)c4ccc(F)cc4)cc3c2)c1	1%	-4%
CCCCCCN(C(=O)CCCCCN1C(=O)NC(c2ccc(-c3ccccc3)cc2)C(C(=O)OCc2ccccc2)=C1C)C(C(=O)NCCCC)c1ccc(O)cc1 (centres undefined)	-1%	6.3µM*
CC(=O)c1c(C)[nH]c(C(=O)Nc2nc(-c3ccc(Cl)cc3)cs2)c1C	-8%	-11%
N#C/C(=C\C1=C(N2CCOCC2)C(=C/c2cccc([N+](=O)[O-])c2)/CC1)C(=O)Nc1ccccc1F	-6%	13µM*
Cc1cc(C)c(NC(=O)Cn2c(=O)n(Cc3ccc(C(=O)NCc4ccc5c(c4)OCO5)cc3)c(=O)c3ccccc32)c(C)c1	-2%	4%
Cc1ccc(NC(=O)C2CCN(S(=O)(=O)c3ccc4[nH]c5c(c4c3)CCCCC5)CC2)cc1	0%	13µM*
COc1ccc(-n2ncc3c2ncn2nc(Cc4ccccc4)nc32)cc1	-1%	-10%
O=C(Nc1ccc(F)cc1F)c1ccc(-n2cnnc2)cc1	1%	-2%
CC(C)c1ccc(S(=O)(=O)c2nnn3c2nc(NCCc2ccccc2)c2sccc23)cc1	0%	10µM*
SMILES	Cruzain inh Det	Cruzain inh noDet
Cc1ccc(C)c(CN2C(=O)c3ccccc3Sc3ccc(C(=O)NCc4ccco4)cc32)c1	1%	u
O=c1oc2ccccc2cc1-c1csc(Nc2nc3c(F)cccc3s2)n1	-3%	32µM*
O=C(Nc1ccc(F)c(Cl)c1)c1cc(S(=O)(=O)N2CCCc3ccccc32)ccc1F	2%	u
Cc1ccc2[nH]c(-c3ccc(F)cc3F)cc(=O)c2c1	3%	-3%
Cc1cc(C)cc(-n2c(C)cc(/C=N/NC(=O)c3cccc([N+](=O)[O-])c3C)c2C)c1	-4%	u
COc1cccc(OCCCn2cc(/C=C3/C(=N)N4C=C(C)SC4=NC3=O)c3ccccc32)c1	-2%	13µM*
CCc1ccc(CN(C(=O)c2ccc(OC)cc2)C2CCS(=O)(=O)C2)cc1 (centres undefined)	-3%	10%
CC1=N/C(=C\c2ccc([N+](=O)[O-])cc2)C(=O)N1c1ccc(Br)c(C)c1	-3%	7.9µM*
COCCn1c(C)cc(C2=NNC(=Nc3ccc(OC)cc3)SC2)c1C	-1%	1%
COc1ccc(/C=C/C(=O)Nc2nc(-c3cccs3)ns2)cc1OC	-6%	u
CCCCCCc1cc2cc(-c3nnc(-c4ccc(C)cc4)o3)c(=O)oc2cc1O	3%	-1%
CC1=CC(C)(C)NC(=S)N1c1ccc(C)cc1	-2%	1%
c1cc2cn[nH]c2cc1NC1CCCCCC1	-4%	-8%
CCOc1c(Br)cc(/C=N\NC(=O)c2ccccc2)cc1OC	-5%	-4%
COC(=O)C/C=C/[C@@H](C)[C@H](OC)c1c(Br)ccc2c1OCO2	-1%	-5%
O=C(Nc1ccc(Cl)cc1)Nc1nnc(SCc2ccc(Cl)cc2)s1	1%	7.9µM*
CCOC(=O)c1cn(-c2nc(-c3ccc(Cl)cc3)cs2)c2c(F)c(N3CC(C)OC(C)C3)c(F)cc2c1=O (centres undefined)	-2%	-3%
Cc1csc2nc(COc3ccc(NC(=O)COc4ccccc4F)cc3)cc(=O)n12	-1%	0%
O=C(Nc1ccc2c(c1)OCO2)C1CCN(S(=O)(=O)Cc2ccccc2)CC1	2%	-9%
O=C(NC1CCCC1)C(c1ccsc1)N(CCc1ccccc1)C(=O)Cc1cccs1 (centres undefined)	1%	u
O=C(O)[C@H]1CN[C@H](C(=O)O)C1	4%	1%
O=C(CNC(=O)c1ccccc1F)OCC(=O)N1CCCc2ccccc21	10µM*	10µM*
Cc1ccccc1NS(=O)(=O)c1cc(C(=O)Nc2cccc([N+](=O)[O-])c2)ccc1C	-6%	11%
CCOc1cc(/C=N/Nc2nc(-c3cccc(S(=O)(=O)N4CCCC4)c3)cs2)ccc1O	-12%	16µM*
COc1ccc(CCn2cc3c(c2-c2ccccc2Br)c(=O)n(C)c(=O)n3C)cc1OC	-1%	u
SMILES	Cruzain inh Det	Cruzain inh noDet
CCOC(=O)c1noc2nc(C)n(CC(=O)Nc3ccc(Br)cc3C)c(=O)c12	-2%	6%
COC(=O)c1c(NC(=O)C2CC2)sc2c1CCCC2	-6%	-7%
CC(C)c1ccc(NC(=O)Cn2c(=O)n(Cc3nc(-c4ccccc4)no3)c(=O)c3cc4c(cc32)OCO4)cc1	0%	13µM*
Cc1c(C(=O)NCc2ccc3c(c2)OCO3)oc2ccc(S(=O)(=O)N3CCCC3)cc12	-1%	16µM*
CCCC(=O)Oc1c(Sc2ccc(C)cc2)c(C)nn1-c1ccccc1	-2%	9%
C[C@H](NC(=O)OC(C)(C)C)c1nnc(SCc2c(F)cccc2Cl)o1	-2%	-5%
CC(NC(=O)c1cc(-c2ccc(Br)cc2)on1)c1ccccc1 (centres undefined)	7%	16µM*
COc1ccc(OC)c(/C=N/NC(=O)CC2C(=O)NN=C2C)c1 (centres undefined)	-28%	32µM*
Cc1ccc(CNC(=O)c2ccc(Nc3nc4ccccc4n4nnnc34)cc2)cc1	-1%	-12%
Cc1csc(NC(=O)Nc2ccc(Cl)cc2)n1	0%	u
COC(=O)c1ccc(-n2c(C)cc(C(=O)COC(=O)CC3Sc4ccccc4NC3=O)c2C)cc1 (centres undefined)	-4%	25µM*
CCOc1ccccc1NC(=O)CC1Nc2ccccc2NC1=O (centres undefined)	-9%	u
CC(C)CC(=O)NCC(c1ccc2c(c1)OCO2)N1CCN(c2ccccc2)CC1 (centres undefined)	0%	-7%
